# Reference: the supplement of paper PMC8728848
# The full list was thinned out, with the strongest signals kept by preference.
# B1: SLLPI (Homo sapiens), Q8IXA5 (protein)
# chain: MVSALRGAPLIRVHSSPVSSPSVSGPRRLVSCLSSQSSALSQSGGGSTSAAGIEARSRALRRRWCPAGIMLLALVCLLSCLLPSSEAKLYGRCELARVLHDFGLDGYRGYSLADWVCLAYFTSGFNAAALDYEADGSTNNGIFQINSRRWCSNLTPNVPNVCRMYCSDLLNPNLKDTVICAMKITQEPQGLGYWEAWRHHCQGKDLTEWVDGCDF
# What was measured:
# Experiment in all cases: glycan array binding signal (z-score within array); higher = stronger binding
# Conditions in all cases: glycan notation: IUPAC condensed, linker removed
# [1] = target: Fuc(a1-2)Gal(b1-3)GalNAc(b1-3)Gal
# In short: (§1)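 The binding signal is a Z-score computed within each array and averaged over linkers. Arrays of the same protein sequence at different concentrations or buffers were also averaged together. Data originate from 3228 arrays in the Consortium for Functional Glycomics database, kept only where the protein sequence was available.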
# [2] = target: Fuc(a1-2)Gal(b1-3)GlcNAc
# In short: as §1
# [3] = target: Fuc(a1-2)Gal(b1-4)Glc
# In short: as §1
# [4] = target: Fuc(a1-2)Gal(b1-4)GlcNAc(b1-3)Gal(b1-4)GlcNAc
# In short: as §1
# [5] = target: Fuc(a1-2)Gal6S(b1-4)GlcNAc
# In short: as §1
# [6] = target: Fuc(b1-3)GlcNAc
# In short: as §1
# [7] = target: Gal(a1-3)[Gal(a1-4)]Gal(b1-4)GlcNAc
# In short: as §1
# [8] = target: Gal(b1-3)GalNAc(b1-4)Gal(b1-4)Glc
# In short: as §1
# [9] = target: Gal(b1-3)GlcNAc(b1-2)Man(a1-3)[Gal(b1-3)GlcNAc(b1-2)Man(a1-6)]Man(b1-4)GlcNAc(b1-4)GlcNAc
# In short: as §1
# [10] = target: Gal(b1-3)GlcNAc(b1-3)Gal(b1-4)Glc
# In short: as §1
# [11] = target: Gal(b1-4)GalNAc(a1-3)[Fuc(a1-2)]Gal(b1-4)GlcNAc
# In short: as §1
# [12] = target: Gal(b1-4)GlcNAc(b1-3)Gal(b1-3)GlcNAc
# In short: as §1
# [13] = target: Gal3S(b1-3)[Fuc(a1-4)]GlcNAc
# In short: as §1
# [14] = target: Gal6S(b1-4)Glc6S
# In short: as §1
# [15] = target: GalNAc(a1-3)Gal
# In short: as §1
# [16] = target: GlcA(b1-3)GlcNAc
# In short: as §1
# [17] = target: GlcA(b1-6)Gal
# In short: as §1
# [18] = target: GlcNAc(b1-2)Gal(b1-3)GalNAc
# In short: as §1
# [19] = target: GlcNAc(b1-3)Gal
# In short: as §1
# [20] = target: GlcNAc(b1-3)Gal(b1-4)Glc
# In short: as §1
# [21] = target: Man(a1-2)Man(a1-2)Man(a1-3)Man
# In short: as §1
# [22] = target: Man(a1-3)[Man(a1-6)]Man(a1-6)[Man(a1-2)Man(a1-3)]Man(b1-4)GlcNAc(b1-4)GlcNAc
# In short: as §1
# [23] = target: Neu5Ac(a2-3)Gal(b1-4)GlcNAc(b1-2)Man(a1-3)[GlcNAc(b1-2)Man(b1-4)GlcNAc(b1-2)Man(a1-6)]Man(b1-4)GlcNAc(b1-4)GlcNAc
# In short: as §1
# [24] = target: Neu5Ac(a2-3)Gal(b1-4)[Fuc(a1-3)]GlcNAc(b1-3)Gal(b1-4)GlcNAc
# In short: as §1
# [25] = target: Neu5Ac(a2-3)Gal(b1-4)[Fuc(a1-3)]GlcNAc(b1-3)Gal(b1-4)[Fuc(a1-3)]GlcNAc(b1-3)Gal(b1-4)[Fuc(a1-3)]GlcNAc
# In short: as §1
# [26] = target: Neu5Gc(a2-3)Gal(b1-4)GlcNAc
# In short: as §1
# [27] = target: Neu5Gc(a2-6)Gal(b1-4)GlcNAc
# In short: as §1
binder,measurement,setting,value
B1,glycan array binding signal (z-score),[1],1.93
same,glycan array binding signal (z-score),[2],-0.188
same,glycan array binding signal (z-score),[3],0.145
same,glycan array binding signal (z-score),[4],0.263
same,glycan array binding signal (z-score),[5],0.21
same,glycan array binding signal (z-score),[6],-0.512
same,glycan array binding signal (z-score),[7],0.947
same,glycan array binding signal (z-score),[8],-0.063
same,glycan array binding signal (z-score),[9],0.777
same,glycan array binding signal (z-score),[10],0.044
same,glycan array binding signal (z-score),[11],-0.332
same,glycan array binding signal (z-score),[12],-0.37
same,glycan array binding signal (z-score),[13],-0.205
same,glycan array binding signal (z-score),[14],1.85
same,glycan array binding signal (z-score),[15],1.65
same,glycan array binding signal (z-score),[16],0.16
same,glycan array binding signal (z-score),[17],-0.073
same,glycan array binding signal (z-score),[18],-0.634
same,glycan array binding signal (z-score),[19],0.2
same,glycan array binding signal (z-score),[20],0.579
same,glycan array binding signal (z-score),[21],3.65
same,glycan array binding signal (z-score),[22],1.02
same,glycan array binding signal (z-score),[23],4.44
same,glycan array binding signal (z-score),[24],0.654
same,glycan array binding signal (z-score),[25],0.311
same,glycan array binding signal (z-score),[26],-0.286
same,glycan array binding signal (z-score),[27],-0.251
